# Assay results published in PubChem BioAssay (NCI).
# The panel holds about 83,000 compounds, 20% with a hit somewhere; the sample as a whole holds those more often.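 Step 1: grow cells in 96-well plates. Step 2: add test compound at a single concentration. Step 3: incubate 48 h. Step 4: record percent growth.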 Values without a mark were called inactive. Active and inactive are the calls of the source. Rule for the calls: active = growth percent below 10; inactive = the rest.
# Columns and labels:
# Test in all cases: NCI-60 one-dose screen, 48 h (100 = growth as untreated, 0 = no growth, -100 = all killed)
# [1] = tested on: NCI-H23 lung; conditions: 10 µM unless noted
# [2] = tested on: NCI-H226 lung; conditions: 10 µM unless noted
# [3] = tested on: NCI-H322M lung; conditions: 10 µM unless noted
# [4] = tested on: HOP-62 NSCLC; conditions: 10 µM unless noted
# [5] = tested on: NCI-H460 lung; conditions: 10 µM unless noted
# [6] = tested on: NCI-H522 lung; conditions: 10 µM unless noted
# [7] = tested on: A549/ATCC NSCLC; conditions: 10 µM unless noted
# [8] = tested on: 786-0 renal; conditions: 10 µM unless noted
# [9] = tested on: COLO 205 colon; conditions: 10 µM unless noted
# [10] = tested on: DU-145 prostate; conditions: 10 µM unless noted
# [11] = tested on: K-562 leukemia; conditions: 10 µM unless noted
# [12] = tested on: MALME-3M melanoma; conditions: 10 µM unless noted
# [13] = tested on: MDA-MB-231 breast; conditions: 10 µM unless noted
# [14] = tested on: RXF 393 renal; conditions: 10 µM unless noted
# [15] = tested on: SF-268 CNS; conditions: 10 µM unless noted
# [16] = tested on: SF-295 CNS; conditions: 10 µM unless noted
# [17] = tested on: SF-539 CNS; conditions: 10 µM unless noted
# [18] = tested on: UACC-257 melanoma; conditions: 10 µM unless noted
# [19] = tested on: M14 melanoma; conditions: 10 µM unless noted
# [20] = tested on: HOP-92 NSCLC; conditions: 10 µM
Compound,growth [1],growth [2],growth [3],growth [4],growth [5],growth [6],growth [7],growth [8],growth [9],growth [10],growth [11],growth [12],growth [13],growth [14],growth [15],growth [16],growth [17],growth [18],growth [19],growth [20]
COc1ccc2[nH]cc(-c3csc4nc(-c5ccccc5)cn34)c2c1,30.8%,31.4%,64.6%,24.5%,2.01% (active),-34% (active),29.9%,51.6%,-32.6% (active),18.4%,11.2%,54.2%,20.8%,-15.7% (active),41.1%,-2.19% (active),-6.33% (active),60.4%,11.6%,
CCCn1cnc2c(c1=N)C(c1ccc(F)cc1)c1sc3c(C)cccc3c1O2 (stereo unspecified),25.7%,8.74% (active),49.9%,32%,8.38% (active),,35.6%,23.5%,52.2%,27.5%,5.29% (active),47.1%,53%,-39% (active),53.8%,-0.689% (active),-27.1% (active),70.8%,9.53% (active),33.5%
O=S(=O)(NCCNc1nccc(-n2cnc3ccccc32)n1)c1ccc(C(F)(F)F)cc1,54.5%,62.7%,85.3%,66.1%,57.8%,38.2%,55.4%,69.6%,64.9%,71.8%,40.8%,71.4%,64%,38.2%,59.5%,44.7%,64.8%,36.8%,,
N#C/C(=C\c1ccc(-c2ccc(Cl)cc2Cl)o1)c1ccc(F)cc1,87.7%,5.86% (active),93.4%,82.2%,90.7%,88.1%,100%,94%,100%,102%,92.5%,98.7%,83.4%,67.5%,92.3%,99.8%,89.9%,104%,95.3%,
CS(=O)(=O)Nc1cc(-c2ccc3ncc(C#N)c(NCc4ccccc4)c3c2)cnc1Cl,0.346% (active),-9.59% (active),16.5%,2.7% (active),3.01% (active),,7.72% (active),0.0627% (active),,8.12% (active),9.74% (active),-38.7% (active),-51.8% (active),-46.6% (active),-4.76% (active),-32.3% (active),-42.6% (active),1.36% (active),-9.52% (active),-16.8% (active)
Cc1ccc(-n2c(/C=C3\C(=O)Nc4ccccc43)ccc2CO)cc1,80.6%,88.2%,103%,72.8%,80.3%,73.6%,71.3%,101%,91.5%,92.2%,19.2%,44%,64%,66.1%,89.5%,69.8%,68.7%,85.8%,,
O=C1[C@H]2Cc3c([nH]c4ccccc34)[C@@H](c3ccc(Br)cc3)N2C(=O)CN1C1CCN(CC2CCCCC2)CC1,-81.3% (active),-3.54% (active),16.2%,10.8%,-85.7% (active),,-77.3% (active),-94.6% (active),-90.6% (active),-49.7% (active),-63.7% (active),-82.3% (active),-94.8% (active),-96% (active),22.2%,-61.5% (active),-89.3% (active),-60.2% (active),-77.2% (active),-59.4% (active)
Cc1[nH]c(C(=O)Nc2ccccc2OCc2cccc(C(=O)N3CCC[C@@H](N)C3)c2)c(Cl)c1Cl,-80.6% (active),-67.4% (active),-94.3% (active),-60.4% (active),-73.7% (active),-66.5% (active),-77% (active),-72.6% (active),-64% (active),-89.3% (active),-49.6% (active),-79.1% (active),-75.8% (active),-87.6% (active),-66.9% (active),-91.7% (active),-89.2% (active),-72.4% (active),-85.7% (active),
CNC(=O)c1cc(Oc2ccc3nc(NC(=O)c4cccc(OC(F)(F)F)c4)sc3c2)ccn1,82.8%,26.5%,92.6%,78.5%,75.1%,60.3%,77.5%,50.4%,106%,75.4%,61.8%,76.8%,76.1%,-1.69% (active),81.8%,77.8%,63.9%,77.6%,93.9%,
O=C(Nc1cccc(C(F)(F)F)c1)c1cc(-c2ccc(F)cc2F)ccc1O,-4.34% (active),9.06% (active),4.46% (active),12.8%,2.67% (active),-4.56% (active),7.54% (active),14.9%,75.5%,18.9%,11.1%,-10.2% (active),3.11% (active),-25.9% (active),16.5%,-23.1% (active),10.4%,-8.74% (active),,
N#Cc1c(-c2cccs2)cc(-c2cnccn2)nc1SCC(=O)c1ccc(F)cc1,90.6%,89.3%,97.8%,76.4%,103%,,86.6%,88.6%,105%,79.5%,87.2%,101%,68.7%,62.2%,84.7%,93.6%,76.9%,109%,116%,76%
CC1(C)CC[C@]2(C(=O)N3CCOCC3)CC[C@]3(C)C(=CC[C@@H]4[C@@]5(C)C/C(=C/c6ccccn6)C(=O)C(C)(C)[C@@H]5CC[C@]43C)[C@@H]2C1,60.2%,76.2%,103%,78.5%,54.9%,,54.5%,64.4%,74.2%,62.3%,34.5%,88.7%,55.2%,3.83% (active),59.6%,75.1%,94%,59.6%,77.9%,51.1%
O=C1/C(=C/C=C/c2ccco2)SC(=S)N1c1ccccc1,70.7%,67.8%,87.2%,104%,91.2%,58%,52.9%,71.1%,83.2%,97.6%,64.6%,15.5%,80.3%,-33.5% (active),108%,91.3%,90.3%,83.2%,40.7%,
C=C(C)[C@@H]1CC[C@]2(COP(=O)(OCC)OCC)CC[C@]3(C)[C@H](CC[C@@H]4[C@@]5(C)CCCNC(C)(C)[C@@H]5CC[C@]43C)[C@@H]12,37.1%,53.8%,84.7%,62.9%,-32.8% (active),,36.3%,35.7%,-15.4% (active),31.8%,-10.7% (active),-51.8% (active),52%,-8.28% (active),50.1%,19.8%,57.7%,29.1%,-46.4% (active),41%
c1cc(-c2nc3ccc4[nH]ncc4c3c3c2CCCC3)[nH]n1,54.8%,74.9%,76.6%,68.6%,38.8%,30.9%,48.1%,64.7%,54.1%,63%,64%,87.7%,89.2%,38%,71.4%,67.5%,54.1%,91.1%,39.7%,
